{
  "source": "the supplement of paper PMC6897291",
  "note": "Counter-ions that a name gives are not always drawn.",
  "data": [
    {"test_system": "RIVA", "experiment": "growth inhibition by drug alone (1 - RLU/untreated control) (fraction); higher = stronger inhibition", "details": "100 nM; time (day): 5; 177Lu-lilotomab satetraxetan 0 ug/ml", "how_it_was_run": "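Compound doses on the pre-printed Selleck Cambridge Cancer Compound library plates were 10/100 nM for RIVA cells and 10/1,000 nM for U-2932 cells, seeded at 3,000 cells/well. Before seeding, cells were washed after 18 h with or without a radiolabelled anti-CD37 antibody conjugate (~600 MBq/mg; 0.5 µg/ml RIVA, 1 µg/ml U-2932). Growth inhibition was derived from RealTime-Glo luminescence relative to untreated no-drug control wells. Readings were taken daily starting on day 3, each after 1 h at 37°C, and each well's RLU was divided by the mean of 48 such wells per plate and subtracted from 1.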", "values": [
      {"smiles": "Nc1nc2[nH]cc(CCc3ccc(C(=O)N[C@@H](CCC(=O)O)C(=O)O)cc3)c2c(=O)[nH]1", "note": "[Pemetrexed]", "growth inhibition by drug alone": -0.377},
      {"smiles": "COc1cc2nccc(Oc3ccc(NC(=O)Nc4cc(C)on4)c(Cl)c3)c2cc1OC", "note": "[Tivozanib (AV-951)]", "growth inhibition by drug alone": 0.0755},
      {"smiles": "CCC(=O)N1CCN(c2ccc(-n3c(=O)ccc4cnc5ccc(-c6cnc7ccccc7c6)cc5c43)cc2C(F)(F)F)CC1", "note": "[Torin 1]", "growth inhibition by drug alone": 0.289},
      {"smiles": "COc1cccc2c1C(=O)c1c(O)c3c(c(O)c1C2=O)C[C@@](O)(C(=O)CO)C[C@@H]3O[C@H]1C[C@H](N)[C@@H](O)[C@H](C)O1", "note": "[Epirubicin Hydrochloride]", "growth inhibition by drug alone": 0.848},
      {"smiles": "Clc1ccc(Nc2nnc(Cc3ccncc3)c3ccccc23)cc1", "note": "[Vatalanib dihydrochloride (PTK787)]", "growth inhibition by drug alone": -0.0924},
      {"smiles": "COc1cc2nccc(Oc3ccc(NC(=O)C4(C(=O)Nc5ccc(F)cc5)CC4)cc3)c2cc1OC", "note": "[XL-184 free base (Cabozantinib)]", "growth inhibition by drug alone": -0.104},
      {"smiles": "C[C@@H](O[C@H]1OCCN(Cc2n[nH]c(=O)[nH]2)[C@H]1c1ccc(F)cc1)c1cc(C(F)(F)F)cc(C(F)(F)F)c1", "note": "[Aprepitant (MK-0869)]", "growth inhibition by drug alone": -0.277},
      {"smiles": "COc1cc2c(cc1O)CC[C@@H]1[C@@H]2CC[C@]2(C)[C@@H](O)CC[C@@H]12", "note": "[2-Methoxyestradiol]", "growth inhibition by drug alone": -0.534},
      {"smiles": "CNCc1ccc(-c2[nH]c3cc(F)cc4c3c2CCNC4=O)cc1", "growth inhibition by drug alone": -0.0791},
      {"smiles": "CC[C@@]1(O)C(=O)OCc2c1cc1n(c2=O)Cc2cc3c(CN(C)C)c(O)ccc3nc2-1", "note": "[Topotecan HCl]", "growth inhibition by drug alone": 0.85},
      {"smiles": "Nc1cc(C(F)(F)F)c(-c2cc(N3CCOCC3)nc(N3CCOCC3)n2)cn1", "growth inhibition by drug alone": -0.245},
      {"smiles": "CC(C)(C)c1ccc(S(=O)(=O)/C=C/C#N)cc1", "growth inhibition by drug alone": -0.0854},
      {"smiles": "C[C@]1(c2nc3c(C(N)=O)cccc3[nH]2)CCCN1", "note": "[ABT-888 (Veliparib)]", "growth inhibition by drug alone": -0.247},
      {"smiles": "Cc1ccc(NC(=O)c2ccc(CN3CC[C@H](N(C)C)C3)c(C(F)(F)F)c2)cc1Nc1nccc(-c2cncnc2)n1", "note": "[Bafetinib (INNO-406)]", "growth inhibition by drug alone": -0.225},
      {"smiles": "C[C@]12CC[C@@H]3c4ccc(O)cc4CC[C@H]3[C@@H]1CCC2=O", "note": "[Estrone]", "growth inhibition by drug alone": -0.323},
      {"smiles": "O=C(c1ccc(OCCN2CCCCC2)cc1)c1c(-c2ccc(O)cc2)sc2cc(O)ccc12", "note": "[Evista (Raloxifene Hydrochloride)]", "growth inhibition by drug alone": -0.167},
      {"smiles": "CCN(CC)CCNC(=O)c1c(C)[nH]c(/C=C2\\C(=O)Nc3ccc(F)cc32)c1C", "note": "[Sunitinib Malate (Sutent)]", "growth inhibition by drug alone": -0.325},
      {"smiles": "CCOc1ccc(Nc2nc(-c3c(C)nc4ccccn34)cs2)cc1", "growth inhibition by drug alone": 0.951},
      {"smiles": "C=CC(=O)N1CCC[C@@H](n2nc(-c3ccc(Oc4ccccc4)cc3)c3c(N)ncnc32)C1", "growth inhibition by drug alone": 0.915},
      {"smiles": "CS(=O)(=O)c1cccc(CNc2nc(Nc3ccc4c(c3)CCC(=O)N4)ncc2C(F)(F)F)c1", "growth inhibition by drug alone": -0.181},
      {"smiles": "CC(NC(=O)c1ccccc1/N=C/c1c(O)ccc2ccccc12)c1ccccc1", "note": "(stereo not drawn) [Sirtinol]", "growth inhibition by drug alone": -0.00892},
      {"smiles": "CN(Cc1cnc2nc(N)nc(N)c2n1)c1ccc(C(=O)N[C@@H](CCC(=O)O)C(=O)O)cc1", "note": "[Abitrexate (Methotrexate)]", "growth inhibition by drug alone": -0.173},
      {"smiles": "OCCn1cc(-c2cnc3nnn(Cc4ccc5ncccc5c4)c3n2)cn1", "growth inhibition by drug alone": -0.299},
      {"smiles": "COc1cc(Nc2ncc(F)c(Nc3ccc4c(n3)NC(=O)C(C)(C)O4)n2)cc(OC)c1OC", "note": "[R406(free base)]", "growth inhibition by drug alone": -0.353},
      {"smiles": "COc1cccc2c1C(=O)c1c(O)c3c(c(O)c1C2=O)C[C@@](O)(C(=O)CO)C[C@@H]3O[C@H]1C[C@H](N)[C@H](O)[C@H](C)O1", "note": "[Doxorubicin (Adriamycin)]", "growth inhibition by drug alone": 0.872},
      {"smiles": "CN(NC(=O)CC(=O)NN(C)C(=S)c1ccccc1)C(=S)c1ccccc1", "note": "[Elesclomol]", "growth inhibition by drug alone": 0.975},
      {"smiles": "CN(C)CCOc1ccc(/C(=C(/CCCl)c2ccccc2)c2ccccc2)cc1", "note": "[Toremifene Citrate (Fareston, Acapodene)]", "growth inhibition by drug alone": 0.00246},
      {"smiles": "CN1CCN(CCOc2cc(OC3CCOCC3)c3c(Nc4c(Cl)ccc5c4OCO5)ncnc3c2)CC1", "note": "[Saracatinib (AZD0530)]", "growth inhibition by drug alone": -0.423},
      {"smiles": "CC(C)C[C@H](NC(=O)[C@H](Cc1ccccc1)NC(=O)c1cnccn1)B(O)O", "note": "[Bortezomib (Velcade)]", "growth inhibition by drug alone": 0.978},
      {"smiles": "Cn1cncc1[C@@](N)(c1ccc(Cl)cc1)c1ccc2c(c1)c(-c1cccc(Cl)c1)cc(=O)n2C", "note": "[Tipifarnib (Zarnestra)]", "growth inhibition by drug alone": -0.267},
      {"smiles": "COC(=O)c1ccc2c(C(=Nc3ccc(N(C)C(=O)CN4CCN(C)CC4)cc3)c3ccccc3)c(O)[nH]c2c1", "note": "[BIBF1120 (Vargatef)]", "growth inhibition by drug alone": -0.347},
      {"smiles": "CC[C@@H]1/C=C(\\C)C[C@H](C)C[C@H](OC)[C@H]2O[C@@](O)(C(=O)C(=O)N3CCCC[C@H]3C(=O)O[C@H](/C(C)=C/[C@@H]3CC[C@H](Cl)[C@H](OC)C3)[C@H](C)[C@@H](O)CC1=O)[C@H](C)C[C@@H]2OC", "note": "[Pimecrolimus]", "growth inhibition by drug alone": 0.534},
      {"smiles": "CN(C)CCOc1ccc(-c2nc(-c3ccncc3)c(-c3ccc4c(c3)CC/C4=N\\O)[nH]2)cc1", "growth inhibition by drug alone": -0.644},
      {"smiles": "COc1ccc(CCN2CCN(CCCc3ccccc3)CC2)cc1OC", "growth inhibition by drug alone": -0.797},
      {"smiles": "CNC(=O)c1cc(Oc2ccc(NC(=O)Nc3cc(C(C)(C)C)nn3-c3ccc4ncccc4c3)c(F)c2)ccn1", "note": "[DCC-2036 (Rebastinib)]", "growth inhibition by drug alone": -0.231},
      {"smiles": "CCC(C)(C)C(=O)O[C@H]1C[C@@H](C)C=C2C=C[C@H](C)[C@H](CC[C@@H]3C[C@@H](O)CC(=O)O3)[C@H]21", "note": "[Simvastatin (Zocor)]", "growth inhibition by drug alone": -0.115},
      {"smiles": "CCc1ccc(CCOc2ccc(CC3SC(=O)NC3=O)cc2)nc1", "note": "(stereo not drawn) [Pioglitazone (Actos)]", "growth inhibition by drug alone": -0.369},
      {"smiles": "O=C(O)C(Cc1c[nH]c2ccccc12)N1C(=O)c2ccccc2C1=O", "note": "(stereo not drawn)", "growth inhibition by drug alone": -0.253}
    ]}
  ]
}
